Reference: PubChem BioAssay (Tox21)
Inconclusive results are not listed. Active and inactive are the calls of the source. Unless noted, the call rests on the fitted dose curve; in most records, active means well fitted curve in the direction sought with a large enough effect in the repeat runs; inconclusive means weak or mixed curves; inactive means no such curve, though single readings can be large; an effect the other way counts as inactive or inconclusive.

Experiments:
[1] = qHTS assay to identify small molecule antagonists of the estrogen receptor alpha (ER-alpha) signaling pathway using the BG1 cell line in the presence of 0.1 nM 17-beta-estradiol - cell viability counter screen (AID 1259241); further: nearly all actives have a fitted effect of over 40% in size
Outline: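 Measures cytotoxicity alongside the ER-alpha antagonist readout: VM7Luc4E2 cells, charcoal-stripped serum, 0.1 nM 17beta-estradiol final, 22 hr compound incubation at 37C, CellTiter-Fluor fluorescence.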

[2] = qHTS assay to identify small molecule antagonists of the androgen receptor (AR) signaling pathway using the MDA cell line in the presence of 0.5 nM R1881 - cell viability counter screen (AID 1259242); further: nearly all actives have a fitted effect of over 45% in size
Outline: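 Fluorescence from CellTiter-Fluor, which reports protease activity of live cells, was read 30 min after reagent addition to MDA-kb2 cells that had been incubated 16 hr with compound and 0.5 nM R1881.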

[3] = target: Estrogen receptor (Homo sapiens) (UniProt P03372); test: qHTS assay to identify small molecule antagonists of the estrogen receptor alpha (ER-alpha) signaling pathway using the BG1 cell line in the presence of 0.1 nM 17-beta-estradiol (AID 1259244); further: nearly all actives have a fitted effect of over 50% in size
Outline: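 Quantitative high-throughput screen in VM7Luc4E2 cells: compound plus 0.1 nM E2 (final), 22 h, 37C, 5% CO2; ONE-Glo added, 30 min room temperature, luminescence measured.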

[4] = qHTS assay to identify small molecule HDAC inhibitors (AID 1259364); further: nearly all actives have a fitted effect of over 45% in size; further: potency means the concentration at half of the fitted maximal effect
Outline: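 Endogenous HDAC class I/II activity was measured in wild-type HCT-116 cells by HDAC-Glo luminescence after 2 h compound treatment.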

[5] = qHTS assay to identify small molecule HDAC inhibitors - cell viability counter screen (AID 1259365); further: series mostly up to about 92 µM; nearly all actives have a fitted effect of over 50% in size
Outline: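 Following a 2hr exposure of overnight-plated wild-type HCT-116 cells to DMSO-delivered compounds, CellTiter-Glo was added and luminescence recorded after 30min at room temperature.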

[6] = qHTS assay to identify small molecule agonists of the sonic hedgehog signaling (Shh) pathway - cell viability counter screen (AID 1259366); further: nearly all actives have a fitted effect of over 50% in size
Outline: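 After a 4hr attachment at 37C, NIH/3T3 cells bearing an integrated Gli1-driven luciferase reporter were dosed with compounds. Treatment lasted 24hr, with the final hour including CellTiter-Fluor for a fluorescence viability measurement.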

[7] = qHTS assay to identify small molecule antagonists of the sonic hedgehog signaling (Shh) pathway - cell viability counter screen (AID 1259367); further: nearly all actives have a fitted effect of over 55% in size
Outline: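 NIH/3T3-derived Gli1-Luc reporter cells (2,000 per well) rested 4 hr at 37 C, then received DMSO compounds plus conditioned medium. After 23 hr of treatment, CellTiter-Fluor was added for 1 hr at 37C and fluorescence read.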

[8] = qHTS assay to identify small molecule antagonists of the sonic hedgehog signaling (Shh) pathway (AID 1259369; calls by dose curve; further: nearly all actives have a fitted effect of over 45% in size)
Outline: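 Screening used 3T3Gli1-Luc cells at 2,000 per well, compounds delivered in DMSO, and conditioned medium as agonist stimulus; plates incubated 24hr at 37 C and 5% CO2 before a 30min luciferase step.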

[9] = target: Estrogen receptor beta (Homo sapiens) (UniProt Q92731); test: qHTS assay to identify small molecule antagonists of the estrogen receptor beta (ER-beta) signaling pathway (AID 1259378; active means well fitted inhibition curve with a large enough effect in the signal ratio in the repeat runs, not every such curve was filed as active; the % refers to the signal ratio)
Outline: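 ER-beta-UAS-bla HEK293T (GripTite) cells in 2% charcoal-stripped FBS medium were preincubated 6 hr at 37C, dosed with compound, then stimulated with 1 nM E2 (final) for 16 hr; beta-lactamase reporter read by B/G FRET fluorescence after 2 hr substrate loading.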

[10] = qHTS assay to identify small molecule agonists of the androgen receptor (AR) signaling pathway in the presence of an antagonist - cell viability counter screen (AID 1259379);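 further: MDA-kb2 human breast cancer cells carrying an MMTV luciferase reporter; series mostly up to about 92 µM; nearly all actives have a fitted effect of over 25% in size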
Outline: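 In MDA-kb2 cells (human breast carcinoma, MMTV-luciferase), compounds at 15 concentrations plus 3.0uM nilutamide; 16 hr, 37C, 0% CO2; CellTiter-Fluor fluorescence read for viability.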

[11] = qHTS assay to identify small molecule agonists of the estrogen receptor beta (ER-beta) signaling pathway - cell viability counter screen (AID 1259380); further: nearly all actives have a fitted effect of over 30% in size
Outline: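 Viability of ER-beta-UAS-bla HEK293T cells was determined by CellTiter-Glo luminescence following 16 hr treatment with test compounds at 37C.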

[12] = qHTS assay to identify small molecule antagonists of the estrogen receptor beta (ER-beta) signaling pathway - cell viability counter screen (AID 1259382); further: series mostly up to about 92 µM; nearly all actives have a fitted effect of over 55% in size
Outline: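 Tox21 10K library tested in qHTS format on ER-beta-bla HEK293T cells stimulated with 1nM E2; 16 hr treatment at 37C. Same-well CellTiter-Glo luminescence served as the cell viability measure.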

[13] = target: Estrogen receptor (Homo sapiens) (UniProt P03372); test: qHTS assay to identify small molecule agonists of the estrogen receptor alpha (ER-alpha) signaling pathway in the presence of an antagonist (AID 1259383; calls by dose curve; further: nearly all actives have a fitted effect of over 15% in size; further: potency means the concentration at half of the fitted maximal effect; on activation: top concentration of the series differs between compounds)
Outline: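 In VM7Luc4E2 cells, 4,000 per well, compounds at 15 concentrations were co-incubated 22hr at 37C with 10.0nM final ICI-182,780. Luminescence from the stably transfected 4×ERE-luciferase reporter was recorded 30min after ONE-Glo addition.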

[14] = qHTS assay to identify small molecule agonists of the sonic hedgehog signaling (Shh) pathway (AID 1259368; calls by dose curve;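 further: NIH/3T3-derived 3T3Gli1-Luc cells carrying a stable Gli1-driven firefly luciferase reporter; series mostly up to about 92 µM; nearly all actives have a fitted effect of over 15% in size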)
Outline: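 Luminescent signal was taken as a measure of Gli1-controlled luciferase expression in stably transfected NIH/3T3-derived cells that had been treated for 24 hr with compounds delivered in DMSO.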

[15] = qHTS assay to identify small molecule agonists or antagonists of the thyroid stimulating hormone receptor (TSHR) signaling pathway - wild type cell line counter screen (AID 1259384; calls by dose curve)
Outline: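 Wild-type HEK293 cells were plated 18 h at 37 C/5% CO2, pin-dosed with compound plus Ro20-1724 medium, held 30 min at room temperature, then given cAMP-d2 and anti-cAMP-cryptate; fluorescence was read after 1 h. Fifteen concentrations, triplicate.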

[16] = target: Thyrotropin receptor (Homo sapiens) (UniProt P16473); test: qHTS assay to identify small molecule antagonists of the thyroid stimulating hormone receptor (TSHR) signaling pathway (AID 1259385; calls by dose curve; further: nearly all actives have a fitted effect of over 20% in size)
Outline: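 TSHR-HEK293 cells were plated and held 18 h at 37C/5% CO2, then given compound plus Ro20-1724 and stimulated with TSH at 1.5 ng/mL final. After 30 min at room temperature, cAMP was detected with cAMP-d2/anti-cAMP-cryptate (1 h) by fluorescence.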

[17] = target: Estrogen receptor beta (Homo sapiens) (UniProt Q92731); test: qHTS assay to identify small molecule agonists of the estrogen receptor beta (ER-beta) signaling pathway (AID 1259377; active means well fitted activation curve with a large enough effect in the signal ratio in the repeat runs, not every such curve was filed as active; the % refers to the signal ratio)
Outline: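 In HEK293T cells bearing a UAS-beta-lactamase reporter under ER-beta control, DMSO-delivered compounds were incubated for 16 hr at 37C. Activity was detected as fluorescence 2 hours after LiveBLAzer B/G FRET substrate addition.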

Measured: Potency

Estrogen receptor (Homo sapiens), sequence (P03372 whole entry, looked up): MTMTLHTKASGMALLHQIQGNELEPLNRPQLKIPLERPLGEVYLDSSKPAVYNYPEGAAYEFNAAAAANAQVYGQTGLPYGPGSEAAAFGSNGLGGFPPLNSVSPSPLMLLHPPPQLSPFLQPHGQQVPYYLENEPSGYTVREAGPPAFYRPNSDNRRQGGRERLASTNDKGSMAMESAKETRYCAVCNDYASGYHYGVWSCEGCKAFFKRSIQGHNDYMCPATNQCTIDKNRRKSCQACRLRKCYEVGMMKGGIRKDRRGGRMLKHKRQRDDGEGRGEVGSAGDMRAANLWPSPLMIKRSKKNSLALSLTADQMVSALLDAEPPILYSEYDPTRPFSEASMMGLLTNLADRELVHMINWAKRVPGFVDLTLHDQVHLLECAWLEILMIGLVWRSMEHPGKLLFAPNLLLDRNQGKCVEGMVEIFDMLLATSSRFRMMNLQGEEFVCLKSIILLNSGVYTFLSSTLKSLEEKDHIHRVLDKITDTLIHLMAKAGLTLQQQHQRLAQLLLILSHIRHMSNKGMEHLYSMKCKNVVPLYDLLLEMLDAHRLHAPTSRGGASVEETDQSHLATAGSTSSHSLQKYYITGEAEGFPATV
Thyrotropin receptor (Homo sapiens), sequence (P16473 whole entry, looked up): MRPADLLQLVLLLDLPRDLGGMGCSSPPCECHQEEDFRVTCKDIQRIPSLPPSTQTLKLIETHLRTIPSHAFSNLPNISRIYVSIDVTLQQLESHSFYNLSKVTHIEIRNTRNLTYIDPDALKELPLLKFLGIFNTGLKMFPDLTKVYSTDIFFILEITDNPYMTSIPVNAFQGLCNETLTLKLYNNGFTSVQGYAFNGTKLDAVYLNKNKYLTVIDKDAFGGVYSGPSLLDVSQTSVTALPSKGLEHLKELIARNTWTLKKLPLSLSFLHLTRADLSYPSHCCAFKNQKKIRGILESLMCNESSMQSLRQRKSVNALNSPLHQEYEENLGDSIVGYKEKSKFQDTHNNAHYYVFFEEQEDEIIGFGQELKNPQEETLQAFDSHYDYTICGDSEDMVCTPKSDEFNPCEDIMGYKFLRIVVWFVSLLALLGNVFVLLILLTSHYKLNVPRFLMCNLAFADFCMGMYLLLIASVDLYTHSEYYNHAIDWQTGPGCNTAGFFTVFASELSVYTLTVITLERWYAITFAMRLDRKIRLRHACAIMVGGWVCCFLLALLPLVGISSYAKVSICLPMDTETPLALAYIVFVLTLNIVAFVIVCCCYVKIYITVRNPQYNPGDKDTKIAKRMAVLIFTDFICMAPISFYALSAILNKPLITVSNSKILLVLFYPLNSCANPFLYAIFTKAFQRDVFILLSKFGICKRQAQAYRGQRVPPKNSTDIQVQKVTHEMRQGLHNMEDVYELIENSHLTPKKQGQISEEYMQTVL
Estrogen receptor beta (Homo sapiens), sequence (Q92731 whole entry, looked up): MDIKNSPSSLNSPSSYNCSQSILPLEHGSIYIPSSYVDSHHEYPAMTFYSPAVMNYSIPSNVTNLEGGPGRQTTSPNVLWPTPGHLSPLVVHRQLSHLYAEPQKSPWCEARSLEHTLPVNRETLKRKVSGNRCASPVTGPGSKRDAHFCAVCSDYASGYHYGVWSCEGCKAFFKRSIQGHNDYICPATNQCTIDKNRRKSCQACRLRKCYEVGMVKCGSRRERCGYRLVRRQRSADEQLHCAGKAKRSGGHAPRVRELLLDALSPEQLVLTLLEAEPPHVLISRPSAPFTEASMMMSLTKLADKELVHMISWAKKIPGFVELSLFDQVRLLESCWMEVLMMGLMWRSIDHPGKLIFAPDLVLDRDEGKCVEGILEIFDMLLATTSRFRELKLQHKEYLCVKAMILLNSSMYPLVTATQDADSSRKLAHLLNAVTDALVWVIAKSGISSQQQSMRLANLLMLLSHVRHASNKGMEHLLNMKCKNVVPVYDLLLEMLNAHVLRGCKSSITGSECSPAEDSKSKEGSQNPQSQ

CC1CN1P(=O)(N1CC1C)N1CC1C (stereo unspecified)
not listed: [14] | [15] | [16] | [17]
inactive: all other assays above

c1coc(-c2nc3ccccc3[nH]2)c1
active: [4] 0.611 µM | [13] 7.7 µM
not listed: [11] | [17]
inactive: all other assays above

ClC(Cl)Br
not listed: [9] | [11] | [17]
inactive: all other assays above

ClCCCN1CCN(c2cccc(Cl)c2)CC1
not listed: [9] | [17]
inactive: all other assays above

O=NN1CCN(N=O)CC1
not listed: [17]
inactive: all other assays above

CCOP(=S)(OCC)Oc1nc(Cl)n(C(C)C)n1
not listed: [9] | [16] | [17]
inactive: all other assays above

OCCSCSCCO
not listed: [14] | [15]
inactive: all other assays above

O=[N+]([O-])c1cccc2cccnc12
not listed: [9] | [17]
inactive: all other assays above

Nc1cc2c3c(c1)C(c1ccccc1)=N[C@@H](NC(=O)c1cccnc1)C(=O)N3CC2
not listed: [8] | [14]
inactive: all other assays above

CC(=O)CCc1ccc2c(c1)OCO2
not listed: [9] | [15] | [17]
inactive: all other assays above

CNC(=O)Oc1ccc(N(C)C)c(C)c1
not listed: [9] | [17]
inactive: all other assays above

NC(=S)C(N)=S
not listed: [11] | [14] | [15] | [16]
inactive: all other assays above

CCCCc1ccc(O)cc1
not listed: [14]
inactive: all other assays above

O=P(O)(Oc1ccccc1)Oc1ccccc1
not listed: [17]
inactive: all other assays above
